Hit rate of the full screen: of about 310,000 compounds, about 14,000 (4.5%) showed an effect of 50% or more. Effects have a minus sign here. This is one part of a sample in which strong results are shown more often than they occur.
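Note: peak tail current of the secondary pulse compared with the same well before compound.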

human ether-à-go-go-related gene (hERG) potassium channel, sequence (Q12809 whole entry, looked up): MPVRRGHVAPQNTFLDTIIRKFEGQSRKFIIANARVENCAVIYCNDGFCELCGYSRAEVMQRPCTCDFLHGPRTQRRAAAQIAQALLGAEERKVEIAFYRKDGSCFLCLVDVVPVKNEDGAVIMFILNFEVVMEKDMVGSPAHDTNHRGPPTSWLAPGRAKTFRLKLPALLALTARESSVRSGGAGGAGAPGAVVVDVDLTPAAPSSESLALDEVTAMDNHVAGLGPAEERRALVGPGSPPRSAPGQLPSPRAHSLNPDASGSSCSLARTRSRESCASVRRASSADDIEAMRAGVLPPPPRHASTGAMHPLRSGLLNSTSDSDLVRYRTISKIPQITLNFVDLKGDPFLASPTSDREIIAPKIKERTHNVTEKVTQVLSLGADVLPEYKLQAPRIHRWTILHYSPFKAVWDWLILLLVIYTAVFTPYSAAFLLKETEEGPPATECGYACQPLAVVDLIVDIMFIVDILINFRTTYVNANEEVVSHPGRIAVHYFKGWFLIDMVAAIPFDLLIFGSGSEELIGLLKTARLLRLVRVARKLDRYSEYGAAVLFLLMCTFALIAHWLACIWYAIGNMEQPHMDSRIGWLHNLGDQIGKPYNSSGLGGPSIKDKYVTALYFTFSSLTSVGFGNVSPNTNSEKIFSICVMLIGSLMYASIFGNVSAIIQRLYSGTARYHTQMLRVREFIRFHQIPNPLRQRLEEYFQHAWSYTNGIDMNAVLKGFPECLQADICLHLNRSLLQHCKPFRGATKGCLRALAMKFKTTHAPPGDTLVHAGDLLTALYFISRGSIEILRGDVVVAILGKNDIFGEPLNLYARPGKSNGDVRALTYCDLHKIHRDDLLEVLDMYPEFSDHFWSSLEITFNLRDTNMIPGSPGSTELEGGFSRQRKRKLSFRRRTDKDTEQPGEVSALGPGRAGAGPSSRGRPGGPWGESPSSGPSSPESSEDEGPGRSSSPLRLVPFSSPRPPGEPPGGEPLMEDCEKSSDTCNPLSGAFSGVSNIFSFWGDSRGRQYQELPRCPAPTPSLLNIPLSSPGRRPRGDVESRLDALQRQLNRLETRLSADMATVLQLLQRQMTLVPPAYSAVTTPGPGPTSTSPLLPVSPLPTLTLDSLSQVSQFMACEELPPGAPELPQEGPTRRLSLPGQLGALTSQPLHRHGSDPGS

This test addresses human ether-à-go-go-related gene (hERG) potassium channel (human, UniProt Q12809). As to the kind of experiment: primary screen, population patch clamp on CHO cells stably expressing hERG; higher = less effect of the substance.
Regarding `OC(CN1CCC(Cc2ccccc2)CC1)c1ccccc1` (stereo not drawn), the “hERG current change (%, negative = inhibition) at 10uM” value is recorded as -52.9%.
The value for `CCNC(=O)COc1ccc(-c2ccccc2)cc1` was -19.4%; that for `CN(C(=O)C1CCN(S(=O)(=O)c2cccs2)CC1)c1ccccc1` was -16.9%; that for `O=C(NCc1ccccc1)C12CN(Cc3ccccc3)CC1C(c1cccc([N+](=O)[O-])c1)=NO2` (stereo not drawn) was -14.6%.
Then `CCC(=O)N1CCN(c2ccnc3cc(Cl)ccc23)CC1`, with -63.6%.
Turning to `CCOc1ccc(NC(=S)N2CCCN(Cc3cccc(Cl)c3)C2)cc1`, the “hERG current change (%, negative = inhibition) at 10uM” value is -17.6%.
The value for `C(#CCN1CCOCC1)COCC#Cc1ccccc1.Cl` was -2.16%.
Then `CCOc1ccc(S(=O)(=O)N2CCN(C(=O)c3cccnc3)CC2)cc1`, with -29.3%; and `CCN1C(=O)N[C@@H](c2ccccc2)C(C(=O)OC)=C1C`, with -1.67%.
Then `C/C=C(/C)C(=O)O[C@@H]1c2cc3c(c(OC)c2-c2c(cc(OC)c(OC)c2OC)[C@@H](OC(C)=O)[C@@H](C)[C@H]1C)OCO3`, with 4.78%; and `O=C(CNC(=O)CNC(=O)c1ccc(Cl)cc1Cl)NCc1cccc(Cl)c1`, with -1.95%.
`Cn1nnnc1Sc1ncnc2scc(-c3ccccc3Br)c12`: the “hERG current change (%, negative = inhibition) at 10uM” value is recorded as -4.66%.
Then `CCCCCCN1C2=NCCN2c2ccccc21.Cl`, with -74%; and `COc1ccc(OCCCC(=O)Nc2ccc(N3CCCCC3)cc2)cc1.Cl`, with -1.87%.
The value for `NC(=O)[C@@H]1CCCN1Cc1nc(-c2ccc(C(F)(F)F)cc2)no1` was -5.68%.
Then `CCN(CC)CC#CCC(O)(c1ccccc1)C1CCCC1.Cl` (stereo not drawn), with -11.7%; and `COc1cccc(-n2cnc3c(sc4nc(N5CCOCC5)c5c(c43)CCCC5)c2=O)c1`, with 5.92%; and `CC(=O)Nc1ccc(S(=O)(=O)N2CCN=C2SCc2ccc(C)cc2)cc1`, with -12%.
On to `CCOc1cc(-c2sc(Nc3ccccc3)n[n+]2-c2ccc(F)cc2)ccc1OC.[Cl-]`, for which the “hERG current change (%, negative = inhibition) at 10uM” value is given as 23.6%.
Then `Cc1ccccc1-n1ncc2c1CC(C)(C)CC2NC(=O)CCN1Cc2ccccc2C1=O` (stereo not drawn), with -3.54%; and `O=C(CN1CCN(Cc2ccccc2)CC1)Nc1ccc(F)c(F)c1.O=C(O)C(=O)O`, with -57.1%.
On to `Cc1c(Br)c([N+](=O)[O-])nn1CC(=O)Nc1ccc(C(N)=O)cc1`, for which the “hERG current change (%, negative = inhibition) at 10uM” value was -2.84%.
Then `CCN(CC)CCN(C(=O)c1ccc(C(=O)c2ccccc2)cc1)c1nc2c(OC)cccc2s1.Cl`, with -68%.
Then `OCC[C@H]1C[C@H](O)[C@@H](O)[C@]2(OCCc3ccccc32)O1`, with 2.59%; and `O=C(NCCc1ccc(F)cc1)c1cc([N+](=O)[O-])ccc1N1CCOCC1`, with -71.4%; and `Cc1onc(-c2c(Cl)cccc2Cl)c1C(=O)NC(=S)N1CCOCC1`, with 6%.
Then `COc1cc(C2c3[nH]c4ccccc4c3CCN2Cc2cn(C)nc2C)ccc1F` (stereo not drawn), with 1.02%; and `CCCCCc1cc(=O)oc2c(C(CCN3CCCC(C)C3)c3ccc(N(C)C)cc3)c(OC)cc(OC)c12` (stereo not drawn), with 6.65%; and `O=C(Nc1ncc2c(n1)CC(c1cccc(Cl)c1)CC2=O)c1ccco1` (stereo not drawn), with -39%.
As to `Cc1oc2cc3oc(=O)c(CCC(=O)NCCCn4ccnc4)c(C)c3cc2c1C`, the “hERG current change (%, negative = inhibition) at 10uM” value came out at -41.7%.
The value for `O=C(Nc1ccc2c(c1)OCCO2)C1CCN(C(=O)c2ccccc2)CC1` was 5.84%; that for `CC(C)(C)OC(=O)N1CCC(c2c(C(=O)N3CCN(C4CCCCC4)CC3)cnn2-c2ccccc2)CC1` was -54.7%.
In the case of `COc1ccc(C(=O)c2cc([N+](=O)[O-])ccc2N2CCOCC2)cc1`, the “hERG current change (%, negative = inhibition) at 10uM” value was -23.5%.
For the molecule `O=c1[nH]c(=O)n(CCC2=CCCCC2)c(O)c1C=NCCN1CCNCC1`, the “hERG current change (%, negative = inhibition) at 10uM” value is -11.7%.
Then `O=C(NCCc1ccccc1)c1ccc(NCC2CCCO2)c([N+](=O)[O-])c1` (stereo not drawn), with -68.9%.
Then `N#CCc1ccccc1C(=O)OCC(=O)N(Cc1ccccc1)Cc1ccccc1`, with -52.1%; and `O=c1[nH]c2ccccc2cc1CN(CC1CCCO1)S(=O)(=O)c1ccccc1` (stereo not drawn), with -10.3%; and `C/C(N)=C(/C#N)C(=O)COC(=O)CC1CCCC1`, with -2.15%.
Then `COc1cccc(-n2ccnc2SCC(=O)N2CCCc3ccccc32)c1`, with -10%; and `CCOC(=O)CSc1ccc2nnc(-c3ccccc3)n2n1`, with -39.3%; and `CCC(=O)Oc1cccc(C(=O)Nc2cccc(NC(=O)c3ccco3)c2)c1`, with -1.06%.
For the molecule `CCOc1ccc(CN(C)C(=O)Cc2c[nH]c3ccccc23)cc1`, the “hERG current change (%, negative = inhibition) at 10uM” value turned out to be 12%.
Then `CC(=O)c1ccc(N2CCN(C(=O)COc3ccc4c(c3)CCC4)CC2)cc1`, with -34%.
The value for `O=[N+]([O-])c1ccc(OCC(O)CN(CCO)CCO)cc1` (stereo not drawn) was -54.8%; that for `Cl.N=c1sccn1CC(=O)Nc1ccc(Cl)cc1[N+](=O)[O-]` was -21%; that for `COc1ccc(CN2C(=NC(=O)CCC3CCCC3)SC3CS(=O)(=O)CC32)cc1` (stereo not drawn) was 19.7%.
Then `O=C(/C=C/c1ccc([N+](=O)[O-])cc1)c1cccs1`, with -23.4%; and `COc1ccc(NC(=O)CSc2nc3ccccc3c(=O)n2CCNC(C)=O)c(OC)c1`, with -25.1%; and `COC(=O)C1=C(C)OC(N)=C(C#N)C1c1cc(OC)c(OCC(N)=O)cc1Cl` (stereo not drawn), with -10%.
In the case of `N#CC(c1cccc(C(F)(F)F)c1)(c1ncc(C(F)(F)F)cc1Cl)N1CCOCC1` (stereo not drawn), the “hERG current change (%, negative = inhibition) at 10uM” value is recorded as 4.46%.
The value for `COc1cc(-c2nc3cnccn3c2Nc2ccccc2)ccc1O` was -0.787%; that for `Cc1cc(Nc2cccc(C(F)(F)F)c2)n2nc(C)nc2n1` was -51.8%; that for `N#Cc1ccc(-c2csc(-c3ccno3)n2)cc1` was -14.6%.
The value for `COc1ccc(/C=N/N=C2/NC(=O)C(CC(=O)O)S2)cc1OCc1ccc(Cl)cc1` (stereo not drawn) was -1.97%; that for `O=C(Nc1ccc(Cl)c(Cl)c1)N1CCCCCC1` was 2.82%.
The value for `Cc1ccc2cc(C=C(C#N)C#N)c(N3CCCCC3)nc2c1` was 15.3%; that for `CCCCNC(=S)N(C)/N=C/c1ccccc1F` was 2.14%; that for `O=C(NCC1CCCO1)c1ccc(NC(=O)c2ccc([N+](=O)[O-])cc2)cc1` (stereo not drawn) was -2.58%.
`CC1CCN(S(=O)(=O)c2ccc3c4c2CC(=O)N4CC(C)S3)CC1` (stereo not drawn): the “hERG current change (%, negative = inhibition) at 10uM” value was 7.22%.
For `CN(C)CCCN1C(=O)c2cccc3c([N+](=O)[O-])ccc(c23)C1=O`, the “hERG current change (%, negative = inhibition) at 10uM” value was -27.7%.
The value for `COc1ccccc1CN1CCCC(C(=O)c2ccccc2SC)C1` (stereo not drawn) was -71.1%.
Regarding `Br.CCOC(=O)c1c(CSC(=N)N)n(-c2ccc(C)cc2)c2cc(Br)c(OC(C)=O)cc12`, the “hERG current change (%, negative = inhibition) at 10uM” value is reported as -65.4%.
Then `COc1ccc(OC)c(Nc2nc(-c3ccc(O)c(O)c3)cs2)c1`, with 10.8%; and `CCCn1c(Cc2ccccc2)nnc1SCC(=O)N1CCOCC1`, with 16.7%; and `CC(=O)Oc1ccccc1/C=C/c1ccc2ccccc2[n+]1C.[I-]`, with 11.3%.
Then `Cc1ccc(S(=O)(=O)N2CCN(c3ccc(C(=O)N4CCOCC4)cc3[N+](=O)[O-])CC2)cc1`, with -59%; and `O=C(C1CCCO1)N1CCN(C(=S)NC2CC2)CC1` (stereo not drawn), with 23%.
Then `CCc1cc2c(=O)nc3n(c2s1)Cc1ccccc1/C3=C(/O)c1ccc(F)cc1`, with -3.7%.
As for `CCC1=C(OC(=O)N(CC)CC)N2C(=O)OC(=NCc3ccccc3)[C@]2(C)[C@H]2C1=CC[C@H]1C(=O)NC(=O)[C@H]12`, the “hERG current change (%, negative = inhibition) at 10uM” value is -6.14%.
On to `Cc1cc(N)ccc1N=Nc1c(C)n(C)n(-c2ccccc2)c1=O`, for which the “hERG current change (%, negative = inhibition) at 10uM” value is -5.57%.
Then `N#CCCn1cc(C(=O)Nc2ccccc2Br)c(-c2ccc([N+](=O)[O-])cc2)n1`, with -46.9%; and `COc1ccc(/C=C2\SC(=O)N(CC(=O)NCCCn3ccnc3)C2=O)cc1`, with -44.5%.
Then `N#C/C(=N\Nc1ccc([N+](=O)[O-])cc1)C(=N)N1CCOCC1`, with -54.2%.
The value for `Cc1ccsc1C(=O)C1CCCN(Cc2cccn2-c2ccccn2)C1` (stereo not drawn) was -75.8%; that for `Cc1ccc(S(=O)(=O)N2CCN(C(=O)CN3C(=O)c4ccccc4C3=O)CC2)c(C)c1` was 9.02%.
In the case of `CC(C)c1ccc(CN2CCN(C(=O)CSc3nnnn3C3CC3)CC2)cc1`, the “hERG current change (%, negative = inhibition) at 10uM” value is -28.1%.
The value for `Cc1ccc(C(=O)N/C(=C\c2ccc(Cl)cc2)C(=O)NCCN2CCOCC2)cc1` was -75.1%; that for `CCOC(=O)c1ccc(Cl)c(S(=O)(=O)N2CCCC2)c1` was 23.8%; that for `CN(/N=C/c1ccc(C(C)(C)C)cc1)C1=NCCN1` was -71.6%.
The value for `Cc1cc(C)n2nc(NCc3ccccc3)nc2n1` was -9.34%.
Then `CCCc1c(C(=O)N/N=C(/C)c2ccncc2)nnn1-c1nonc1N`, with 0.629%; and `Cc1ccsc1C(=O)NCc1ccc(Cl)cc1`, with 11.1%.
Take `CCc1ccc(CN(C)C(=O)c2cc(COc3ccc(-n4cncn4)cc3)on2)cc1`: the “hERG current change (%, negative = inhibition) at 10uM” value is on record as -42.5%.
`Clc1ccc(Cn2ncc3c(N4CCCCC4)ncnc32)cc1`: the “hERG current change (%, negative = inhibition) at 10uM” value is on record as -14.4%.

Values taken from publication PMC4336329 (PLoS ONE, 2015).
